Screens (PubChem)
In the library only some 1.5% were active in any assay of this set; here they are far more common.
MRP resist rev = reverses drug resistance mediated by MRP. H69AR cells + 2 uM doxorubicin, CellTiter-Glo, 72 h. differential viability (reversal), % at 10 µM. 0.04% of 85,000 active. AID 602;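 active = viability drop by adding the cancer drug above about 55%, with treated viability meeting a 40% cutoff, limit read from the data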;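 also: viability without doxorubicin minus viability with 2 µM doxorubicin for each compound; larger differential means the compound sensitizes cells more to doxorubicin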
F-actin modifier = cytoskeleton assembly modification; HUVEC TNFa F-actin phalloidin imaging, high content; inhibition, % at 2 µM; 0.18% of 91,000 active; AID 836;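 active = inhibition above the batch mean plus 3 SD and confirmed as a hit by visual image inspection, cut at about 30% in these data, passing the limit was not always enough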
VCAM1 TNFa inh = reduces TNF alpha induced VCAM1 expression in HUVEC; HUVEC TNFa-induced VCAM-1 immunofluorescence, high-content imaging; inhibition, % at 2 µM; 0.48% of 95,000 active; AID 802;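 active = inhibition above the batch mean plus 3 SD, with images confirmed as a hit by eye, cut at about 37% in these data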;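 also: 0% = TNF-stimulated DMSO wells and 100% = unstimulated control wells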
E-sel TNF inh = TNF alpha driven E-selectin expression inhibition | HUVEC TNFa-induced E-selectin immunofluorescence, high content | inhibition, % at 2 µM | 0.71% of 120,000 active | AID 1246;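 active = inhibition above the batch mean plus 3 SD, and confirmed as a hit on visual image review, cut at about 43% in these data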;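 also: 0% = TNF-stimulated DMSO wells and 100% = unstimulated control wells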
MRP1 act = activators of MRP-1 | AID 799 | H69AR cells + doxorubicin, viability rescue, CellTiter-Glo | viability increase, % at 10 µM | 0.61% of 140,000 active;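 active = viability gain under doxorubicin at or above a set limit, the compound median plus 3 SD, cut at about 4.7% in these data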;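 also: MRP-1 overexpressing cells given doxorubicin 25 µM after compound pretreatment; 18-22 h compound pretreatment then 72 h with doxorubicin before readout; 0% = doxorubicin-only wells and 100% = vehicle-treated cells without doxorubicin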
Starred values were filed as active, the others as inactive; · = no result given.

SMILES	MRP resist rev	F-actin modifier	VCAM1 TNFa inh	E-sel TNF inh	MRP1 act
C=CCOc1ccc2ccccc2c1CNc1ncn[nH]1	-8.6	-1.9	20.9	-7.5	-1.9
COc1ccc(C2CC(O)(C(C)(C)O)NO2)cc1 (stereo not given)	5.2	·	-7.7	46.5*	-4.5
COc1ccccc1OCc1csc(NC(=O)c2ccco2)n1	-1.2	·	·	7.0	0.5
CCCCCOC(=O)Nc1ccc(S(=O)(=O)Nc2cccc([N+](=O)[O-])c2)cc1	·	·	·	11.5	-0.3
O=C(Nc1ccccc1)N(CCc1ccncc1)C1CCCCC1	6.5	7.9	1.5	97.7*	·
N#Cc1c(NCc2ccccc2)ccnc1NCc1cccnc1	12.7	37.9	92.9*	-18.4	-1.4
OC1CCN(c2c3c(nc4cc(-c5ccc(F)cc5)nn24)CCC3)CC1	2.2	-11.4	2.0	7.2	-5.9
Cc1cc(=O)oc2cc(Oc3ccc([N+](=O)[O-])cc3[N+](=O)[O-])ccc12	·	·	·	-5.2	-5.0
COCCn1c(SCC(=O)N2CCCCC2)nc2ccccc2c1=O	-1.0	-11.1	-16.2	95.7*	-3.5
COc1cccc(C(=O)COc2cccc(NC(=O)c3cccc([N+](=O)[O-])c3)c2)c1	·	3.5	48.6*	19.4	0.8
CCCCN(C(=O)c1cc(OC)c(OC)c(OC)c1)C1=CC2CCC(C1)N2C (stereo not given)	0.6	1.5	3.9	97.8*	-1.1
Nc1nc(SCc2ccc(Cl)cc2Cl)nc2nc3c(cc12)CCCC3	·	·	·	·	-4.8
CC(C)c1ccc(-n2ccnc2SCC(=O)O)cc1	·	·	·	-6.4	·
S=C(Cc1cccnc1)N1CCOCC1	·	·	·	-15.5	-2.6
CCCCOc1ccc(CSc2ncn[nH]2)cc1	13.3	-0.5	13.6	-30.6	9.8*
Cc1ccc(NC(=S)NCc2ccccc2)cc1[N+](=O)[O-]	·	·	·	-1.0	-5.1
Cc1ccccc1C1(CCN2CCCCC2)CCOC(C)(C)C1 (stereo not given)	·	·	·	-10.2	-2.0
CCN(CC)c1ccc(-c2nn3c(-c4n[nH]c5c4CCC5)nnc3s2)cc1	-26.3	-25.6	47.5*	2.6	-3.7
CCOC(=O)c1cccc(NC(=O)CSc2nnc(C3CCCCC3)n2C)c1	5.2	0.3	26.1	-17.1	-1.1
CCOC(=O)c1c(-c2cccs2)csc1NC(=O)CSc1ncn[nH]1	-2.5	12.1	12.3	0.8	6.0*
CCc1nnc(NC(=O)CSc2nc3cccnc3n2C2CCCCC2)s1	22.6	-5.7	-16.8	-4.2	4.8*
CCOC(=O)C1=C(SCC)c2cc3c(n2C1=O)CCCC3	30.2	30.4*	0.9	-10.5	-5.5
CC1=Nc2ccccc2/C1=C/c1c(N)n2c(S(=O)(=O)CC(C)C)nsc2nc1=O	·	·	·	95.9*	·
CC(Sc1nc(-c2ccccc2)nc2c1COC(C)(C)C2)C(=O)N1CCOCC1 (stereo not given)	-32.0	-3.9	6.1	16.7	-3.9
C=CCNC(=S)NNC(=O)COc1ccc(Br)cc1	·	·	·	·	6.4*
SMILES	MRP resist rev	F-actin modifier	VCAM1 TNFa inh	E-sel TNF inh	MRP1 act
COC(=O)N/N=C/c1ccc(-c2cccc(Cl)c2)o1	·	·	·	19.5	4.8*
COCC(=O)n1nc(NCc2ccc(OC)cc2)nc1NCc1ccc(OC)cc1	9.8	-9.5	0.4	13.5	2.1
C=CCn1c(CNc2ccccc2)nnc1SCC(=O)N/N=C/c1ccccc1O	·	5.0	2.6	14.3	5.3*
O=C(Nc1ccc(N2CCCC2)c(Cl)c1)c1ccco1	8.9	·	·	-31.3	4.9*
O=[N+]([O-])c1cccc(/C=N/N2CCN(Cc3ccccc3)CC2)c1	·	·	·	-4.1	·
CC1CCc2c(C(=O)OCC(=O)Nc3cccc(S(=O)(=O)N4CCCCCC4)c3)csc2C1 (stereo not given)	·	·	·	·	5.1*
CC1CC(=O)NN=C1c1ccc(NCCO)c([N+](=O)[O-])c1 (stereo not given)	·	-41.0	39.7*	-20.9	-2.0
Cn1c(-c2ccccc2)c[n+]2c1-c1ccccc1C2	·	·	·	-33.2	1.0
CCOc1ccc2c(c1)c(N=O)c(O)n2C	·	·	·	-10.3	6.0*
CCOC(=O)c1ccc(N2C(=O)c3n[nH]c(C)c3C2c2ccc(OC)cc2OC)cc1 (stereo not given)	0.8	16.1	1.9	-4.2	9.4*
CC(C)(C)SCCNC(=O)/C=C/c1ccc(F)cc1	·	·	·	·	-1.4
O=C(Nc1cccc([N+](=O)[O-])c1)c1[nH]ncc1Cl	·	·	·	·	6.1*
Cc1ccc(N2C(=O)[C@@H]3C(C(=O)CCN4C(=O)c5ccccc5C4=O)=NN[C@@H]3C2=O)cc1	·	·	·	65.4*	-0.9
CCCCn1[nH]c(-c2ccccc2)cc1=O	·	·	·	·	2.6
Cc1nn(-c2ccccc2)c(Cl)c1CN(C(=O)CCl)c1ccc(Cl)cc1	·	·	·	·	-5.3
Cc1ccc(NC(=O)c2ccc(OC(=O)CCN3C(=O)c4ccccc4C3=O)cc2)cc1	2.3	-9.3	-0.3	44.3*	-2.2
CCCOc1ccc(/C(O)=C2/C(=O)C(=O)N(CCCn3ccnc3)C2c2ccco2)cc1 (stereo not given)	6.7	-10.9	10.6	100.0*	-0.3
COc1ccc2[nH]c(=O)c(CN(Cc3ccc4c(c3)OCO4)C(C)=O)cc2c1	-8.8	36.1*	-5.3	0.3	0.0
CCN1/C(=C2\C(=O)N(C)C(=S)N2C)C=Cc2ccccc21	·	·	·	·	0.1
CCOC(=O)c1ccccc1NC(=O)c1ccccc1N(C)S(C)(=O)=O	1.5	0.7	-25.7	-27.5	-1.0
CCOC(=O)Nc1nc(-c2ccccc2)c(C(=O)c2ccccc2)s1	·	0.3	78.1*	-8.2	-1.6
CCOC(=O)N1CCN(C(=O)C2CCN(S(=O)(=O)c3cc(C)ccc3OC)CC2)CC1	·	·	·	-16.1	·
CCCn1nc([N+](=O)[O-])c(C(C#N)c2nc3ccccc3s2)c(Cl)c1=O (stereo not given)	·	-25.0	50.7*	-10.4	-1.6
CC1Cc2cc(/C(O)=C3/C(=O)C(=O)N(CCCn4ccnc4)C3c3ccncc3)ccc2O1 (stereo not given)	17.0	-27.1	5.7	58.3*	0.6
Cc1cc(C(=O)CSc2nnc(-c3cccnc3)n2-c2ccccc2F)c(C)n1CC1CCCO1 (stereo not given)	10.5	-4.8	-3.4	-23.0	-1.1
SMILES	MRP resist rev	F-actin modifier	VCAM1 TNFa inh	E-sel TNF inh	MRP1 act
O=C(O)c1c[nH]c2ccc(S(=O)(=O)N3CCOCC3)cc12	1.0	23.9	55.4*	·	-0.1
CCn1c(COc2ccc(Cl)cc2)nnc1SC1CCc2ccccc2C1=O (stereo not given)	·	·	·	·	7.1*
CCCOC(=S)Nc1ccccc1	-3.0	-13.6	-28.7	24.0	-0.7
CCN(CC)S(=O)(=O)c1cccc(NC(=O)c2ccc(-n3nc(C)cc3C)cc2)c1	·	·	·	·	0.7
Cn1nc(C(F)(F)F)c2cc(NC(=O)OCc3ccc(C(C)(C)C)cc3)sc21	21.8	-5.2	-5.9	5.0	7.1*
CCCCN(C(=O)CCC(=O)Nc1cc(C)on1)C(C(=O)NC(C)(C)C)c1cccc(OC)c1OC (stereo not given)	-18.4	-37.4	14.2	21.1	-3.5
Cc1ccc(CNC(=O)c2sc3nc4c(c(C(F)(F)F)c3c2N)CCC4)cc1	·	2.9	3.7	24.1	4.8*
Cc1ccc(S(=O)(=O)Cn2nnnc2C(C(C)C)N2CCN(c3nc4ccccc4s3)CC2)cc1 (stereo not given)	-34.0	22.4	50.5*	-0.2	-0.8
COc1ccc(C(=O)Nc2cc(C(=O)c3ccccc3)c(C)oc2=O)cc1	·	-28.3	2.6	·	-4.3
